Test results: PubChem BioAssay AID1159580 (chemical genetic matrix, 2015)
Several values for one entry are separate records, joined by “and”; a condition that tells them apart may be missing. Equal entries are not always repeated. The whole screen tested about 5,500 compounds, of which about 2,000 (36%) were called active. Not shown: some 18% with an inconclusive outcome. No stated cut-off is given here; in the data, active means normalized growth mostly below about 0.91 (no sharp cut-off); inconclusive means no clear call, values can overlap the other calls; inactive means mostly above about 0.92. The list shows a part of the results.

Assay: chemical genetic growth profiling, strain panel (AID 1159580);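 further: tested at 20 µM; growth read once vehicle control cultures reached saturation at 30 °C; 1 = growth at the plate median or of vehicle wells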
Details: S. cerevisiae deletion strains, growth OD

Measured: normalized growth

O=c1cc(-c2ccc(O)cc2)oc2cc(O[C@@H]3O[C@H](CO)[C@@H](O)[C@H](O)[C@H]3O)cc(O)c12
inactive: locus YAL021C, strain ccr4, stronger effect = lower value 0.975 | locus YAL026C, strain drs2, stronger effect = lower value 1.02 | locus YAL030W, strain snc1, stronger effect = lower value 1.01 | locus YBL061C, strain skt5, stronger effect = lower value 1.01 | locus YBR009C, strain hhf1, stronger effect = lower value 0.995 | locus YBR021W, strain FUR4, stronger effect = lower value 0.953 | locus YBR023C, strain chs3, stronger effect = lower value 0.995 | locus YBR171W, strain sec66, stronger effect = lower value 1.02 | locus YBR229C, strain ROT2, stronger effect = lower value 0.983 | locus YBR231C, strain swc5, stronger effect = lower value 1.04 | locus YBR279W, strain paf1, stronger effect = lower value 1 | locus YCL011C, strain gbp2, stronger effect = lower value 0.992 | locus YCL016C, strain dcc1, stronger effect = lower value 0.983 | locus YCL029C, strain bik1, stronger effect = lower value 0.973 | locus YCL069W, strain vba3, stronger effect = lower value 1 | locus YCR088W, strain abp1, stronger effect = lower value 1 | locus YDL005C, strain med2, stronger effect = lower value 1.03 | locus YDL035C, strain GPR1, stronger effect = lower value 0.999 | locus YDL040C, strain nat1, stronger effect = lower value 0.998 | locus YDL074C, strain BRE1, stronger effect = lower value 0.974 | locus YDL101C, strain DUN1, stronger effect = lower value 0.986 | locus YDL185W, strain tfp1, stronger effect = lower value 0.968 | locus YDL192W, strain arf1, stronger effect = lower value 0.976 | locus YDR001C, strain nth1, stronger effect = lower value 1.01 | locus YDR069C, strain doa4, stronger effect = lower value 1.01 | locus YDR101C, strain arx1, stronger effect = lower value 0.981 | locus YDR137W, strain rgp1, stronger effect = lower value 1.01 | locus YDR150W, strain NUM1, stronger effect = lower value 0.988 | locus YDR159W, strain sac3, stronger effect = lower value 1.06 | locus YDR162C, strain NBP2, stronger effect = lower value 1.02 | locus YDR195W, strain ref2 1.01 | locus YDR297W, strain sur2, stronger effect = lower value 1.02 | locus YDR318W, strain mcm21, stronger effect = lower value 0.986 | locus YDR334W, strain swr1, stronger effect = lower value 1.01 | locus YDR335W, strain msn5, stronger effect = lower value 1 | locus YDR388W, stronger effect = lower value 0.973 | locus YDR392W, strain spt3, stronger effect = lower value 0.935 | locus YDR502C, strain sam2, stronger effect = lower value 0.982 | locus YEL003W, strain gim4, stronger effect = lower value 1.02 | locus YEL037C, strain rad23, stronger effect = lower value 1.01 | locus YEL061C, strain CIN8 (second series), stronger effect = lower value 1 | locus YEL061C, strain CIN8, stronger effect = lower value 0.99 | locus YER015W, strain faa2, stronger effect = lower value 0.993 | locus YER016W, strain bim1, stronger effect = lower value 1.01 | locus YER110C, stronger effect = lower value 0.995 | locus YER111C, strain swi4, stronger effect = lower value 1.01 | locus YER155C, strain BEM2 (second series), stronger effect = lower value 1.05 | locus YER155C, strain BEM2, stronger effect = lower value 0.98 | locus YER167W, strain BCK2, stronger effect = lower value 0.967 | locus YFR010W, strain ubp6, stronger effect = lower value 1.02 | locus YGL078C, strain dbp3, stronger effect = lower value 0.984 | locus YGL086W, strain mad1, stronger effect = lower value 0.978 | locus YGL167C, strain pmr1, stronger effect = lower value 1 | locus YGL173C, strain kem1, stronger effect = lower value 1.03 | locus YGL227W, strain vid30, stronger effect = lower value 1.01 | locus YGL240W, strain doc1, stronger effect = lower value 1.02 | locus YGL248W, strain PDE1, stronger effect = lower value 1 | locus YGL253W, strain hxk2, stronger effect = lower value 1.01 | locus YGR078C, strain PAC10, stronger effect = lower value 0.999 | locus YGR135W, strain pre9, stronger effect = lower value 0.973 | locus YGR252W, strain gcn5, stronger effect = lower value 0.974 | locus YHR013C, strain ard1, stronger effect = lower value 0.994 | locus YHR027C, strain rpn1, stronger effect = lower value 1.01 | locus YHR030C, strain SLT2, stronger effect = lower value 0.986 and 1.05 | locus YHR079C, strain IRE1 (second series), stronger effect = lower value 0.971 | locus YHR079C, strain IRE1, stronger effect = lower value 1.03 | locus YHR094C, strain hxt1, stronger effect = lower value 0.972 | locus YHR129C, strain ARP1, stronger effect = lower value 0.988 | locus YHR142W, strain chs7, stronger effect = lower value 1 | locus YHR200W, strain rpn10, stronger effect = lower value 0.957 | locus YIL066C, strain RNR3, stronger effect = lower value 0.979 | locus YIL073C, strain SPO22, stronger effect = lower value 0.969 | locus YIL125W, strain kgd1, stronger effect = lower value 0.974 | locus YIR030C, strain dcg1, stronger effect = lower value 0.987 | locus YJL092W, strain hpr5, stronger effect = lower value 1 | locus YJL095W, strain BCK1 (second series), stronger effect = lower value 1.02 | locus YJL095W, strain BCK1, stronger effect = lower value 1.02 | locus YJL115W, strain asf1, stronger effect = lower value 1.01 | locus YJL129C, strain trk1, stronger effect = lower value 1 | locus YJL134W, strain LCB3, stronger effect = lower value 0.983 | locus YJL154C, strain vps35, stronger effect = lower value 1.01 | locus YJL164C, strain tpk1, stronger effect = lower value 0.979 | locus YJL166W, strain qcr8, stronger effect = lower value 1.01 | locus YJL168C, strain set2, stronger effect = lower value 0.995 | locus YJL187C, strain SWE1 (second series), stronger effect = lower value 0.998 | locus YJR043C, strain POL32, stronger effect = lower value 0.995 | locus YJR066W, strain TOR1, stronger effect = lower value 0.998
